Measured values reported in PubChem BioAssay.
The source made the active and inactive calls.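 How the source made its calls, unless noted: active means normalized viability below 100% at a tested concentration; inactive means the rest.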

Assays:
[1] = ovarian cancer cell viability with rucaparib, profiling panel, oncology-focused library, rucaparib conditional (AID 1508598); details: patient-derived ovarian cancer cells, CellTiter-Glo viability, 144 h, stronger effect = lower value
[2] = kinase inhibitors against Plasmodium liver-stage infection, cell-based, known kinase inhibitor set, luminescence, hepatoma host viability (AID 624392; call rule not given here;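 further: infected cells incubated roughly two days before readout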); details: Plasmodium liver stage in hepatoma cells, luciferase luminescence, concentration not given here; liver cell % of control: measured here: host liver cell viability; parasite % of control: stronger effect = lower value
[3] = modulators of glucocorticoid suppression of NF-kB, cell-based, luciferase, IL-1B stimulus, dexamethasone (AID 624486; call rule not given here;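 on percent of negative control (+Dex): 100% = mean signal of vehicle control wells on the plate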); details: NF-kB luciferase reporter, IL-1B + dexamethasone, luminescence; percent of negative control (+Dex): actives lie on both sides, concentration not given here; z-score: measured here: IL-1B alone, no Dex
[4] = kinase inhibitors altering Pseudomonas killing of worms, whole organism (AID 651566; call rule not given here;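 further: tested at 14 µM; sign flipped so higher z means a lower ratio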); details: C. elegans killed by P. aeruginosa, survival ratio
[5] = activators of macrophage pro-inflammatory response, cell-based, murine, luminescence (AID 652131; call rule not given here); details: murine macrophage pro-inflammatory reporter, stronger effect = higher value
[6] = survival rescue of mitochondrial mutant cells in low glucose, primary screen, MELAS cybrids, Rieske KO mouse fibroblasts, CellTiter-Glo (AID 1508586;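 active means mean z-score across replicates of 1.96 or higher in either the MELAS or the Rieske mutant cell line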;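 further: z relative to plate mean and SD of compound and empty wells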)
[7] = at 0.000305 µM, OCI-C5x cells, with rucaparib 10 µM, 100% = cells with rucaparib alone
[8] = at 0.000305 µM, OCI-C5x cells, without rucaparib
[9] = at 0.000305 µM, OCI-P5x cells, with rucaparib 20 µM, 100% = cells with rucaparib alone
[10] = at 0.000305 µM, OCI-P5x cells, without rucaparib
[11] = at 0.00122 µM, OCI-C5x cells, with rucaparib 10 µM, 100% = cells with rucaparib alone
[12] = at 0.00122 µM, OCI-C5x cells, without rucaparib
[13] = at 0.00122 µM, OCI-P5x cells, with rucaparib 20 µM, 100% = cells with rucaparib alone
[14] = at 0.00122 µM, OCI-P5x cells, without rucaparib
[15] = at 0.00488 µM, OCI-C5x cells, with rucaparib 10 µM, 100% = cells with rucaparib alone
[16] = at 0.00488 µM, OCI-C5x cells, without rucaparib
[17] = at 0.00488 µM, OCI-P5x cells, with rucaparib 20 µM, 100% = cells with rucaparib alone
[18] = at 0.00488 µM, OCI-P5x cells, without rucaparib
[19] = at 0.0195 µM, OCI-C5x cells, with rucaparib 10 µM, 100% = cells with rucaparib alone
[20] = at 0.0195 µM, OCI-C5x cells, without rucaparib
[21] = at 0.0195 µM, OCI-P5x cells, with rucaparib 20 µM, 100% = cells with rucaparib alone
[22] = at 0.0195 µM, OCI-P5x cells, without rucaparib
[23] = at 0.0781 µM, OCI-C5x cells, with rucaparib 10 µM, 100% = cells with rucaparib alone
[24] = at 0.0781 µM, OCI-C5x cells, without rucaparib
[25] = at 0.0781 µM, OCI-P5x cells, with rucaparib 20 µM, 100% = cells with rucaparib alone
[26] = at 0.0781 µM, OCI-P5x cells, without rucaparib
[27] = at 0.313 µM, OCI-C5x cells, with rucaparib 10 µM, 100% = cells with rucaparib alone
[28] = at 0.313 µM, OCI-C5x cells, without rucaparib
[29] = at 0.313 µM, OCI-P5x cells, with rucaparib 20 µM, 100% = cells with rucaparib alone
[30] = at 0.313 µM, OCI-P5x cells, without rucaparib
[31] = at 1.25 µM, OCI-C5x cells, with rucaparib 10 µM, 100% = cells with rucaparib alone
[32] = at 1.25 µM, OCI-C5x cells, without rucaparib
[33] = at 1.25 µM, OCI-P5x cells, with rucaparib 20 µM, 100% = cells with rucaparib alone
[34] = at 1.25 µM, OCI-P5x cells, without rucaparib
[35] = at 5 µM, OCI-C5x cells, with rucaparib 10 µM, 100% = cells with rucaparib alone
[36] = at 5 µM, OCI-C5x cells, without rucaparib
[37] = at 5 µM, OCI-P5x cells, with rucaparib 20 µM, 100% = cells with rucaparib alone
[38] = at 5 µM, OCI-P5x cells, without rucaparib
[39] = MELAS cybrid survival, CellTiter-Glo 48 h, stronger effect = higher value
[40] = Rieske KO mouse fibroblast survival, CellTiter-Glo 72 h

C[C@@]12CC[C@H]3c4ccc(O)cc4C[C@@H](CCCCCCCCCS(=O)CCCC(F)(F)C(F)(F)F)[C@H]3[C@@H]1CC[C@@H]2O (stereo partly drawn)
active: viability [1, 8] 99.5% | viability [1, 12] 98.6%
inactive: viability [1, 7] 127% | viability [1, 9] 110% | viability [1, 10] 107% | viability [1, 11] 116% | viability [1, 13] 109% | viability [1, 14] 112% | viability [1, 15] 118% | viability [1, 16] 110% | viability [1, 17] 116% | viability [1, 18] 117% | viability [1, 19] 118% | viability [1, 20] 108% | viability [1, 21] 116% | viability [1, 22] 122% | viability [1, 23] 114% | viability [1, 24] 112% | viability [1, 25] 119% | viability [1, 26] 118% | viability [1, 27] 119% | viability [1, 28] 125% | viability [1, 29] 122% | viability [1, 30] 120% | viability [1, 31] 123% | viability [1, 32] 112% | viability [1, 33] 119% | viability [1, 34] 121% | viability [1, 35] 124% | viability [1, 36] 128% | viability [1, 37] 119% | viability [1, 38] 122%

Nc1nonc1-c1nc2cnccc2n1C1CC1
86.3%: liver cell % of control [2]
-5.63: z-score [3]
inactive: parasite % of control [2] 247% | z-score [4] -0.345 | z-score [5] -0.857 | z-score [6, 39] -0.391
active: percent of negative control (+Dex) [3] 45%
-0.585: z-score [6, 40]

C[C@H]1NC(=O)NC1=O
inactive: z-score [6, 39] 0.723
-0.336: z-score [6, 40]

CCS(=O)(=O)c1ccc(OC)c(Nc2ncc(-c3cccc(C(C)=O)c3)o2)c1
169%: liver cell % of control [2]
inactive: parasite % of control [2] 48.2% | percent of negative control (+Dex) [3] 87% | z-score [4] 0.56 | z-score [5] -0.091 | z-score [6, 39] 1.14
0.415: z-score [3]
-0.327: z-score [6, 40]

Cc1cccc(Nc2ncc(-c3ccccc3)o2)c1
active: percent of negative control (+Dex) [3] 272%
79.5%: liver cell % of control [2]
inactive: parasite % of control [2] 180% | z-score [4] -1.25 | z-score [5] 1.33 | z-score [6, 39] 0.673
15.2: z-score [3]
-0.569: z-score [6, 40]

Cc1cc(NC(=O)c2cccc(NC(=O)/C=C/CN(C)C)c2)ccc1Nc1nccc(-c2cccnc2)n1
active: viability [1, 37] 83.9%
inactive: viability [1, 7] 118% | viability [1, 8] 133% | viability [1, 9] 111% | viability [1, 10] 110% | viability [1, 11] 116% | viability [1, 12] 132% | viability [1, 13] 108% | viability [1, 14] 113% | viability [1, 15] 140% | viability [1, 16] 160% | viability [1, 17] 108% | viability [1, 18] 107% | viability [1, 19] 146% | viability [1, 20] 172% | viability [1, 21] 104% | viability [1, 22] 106% | viability [1, 23] 180% | viability [1, 24] 183% | viability [1, 25] 111% | viability [1, 26] 109% | viability [1, 27] 172% | viability [1, 28] 199% | viability [1, 29] 116% | viability [1, 30] 112% | viability [1, 31] 163% | viability [1, 32] 186% | viability [1, 33] 103% | viability [1, 34] 116% | viability [1, 35] 159% | viability [1, 36] 194% | viability [1, 38] 108%

C[C@@H]1C[C@H]2[C@@H]3CCC4=CC(=O)C=C[C@]4(C)[C@]3(F)[C@H](O)C[C@]2(C)[C@]1(O)C(=O)CO
active: viability [1, 33] 95.5% | viability [1, 37] 90.8%
inactive: viability [1, 7] 111% | viability [1, 8] 118% | viability [1, 9] 107% | viability [1, 10] 121% | viability [1, 11] 117% | viability [1, 12] 125% | viability [1, 13] 110% | viability [1, 14] 123% | viability [1, 15] 102% | viability [1, 16] 116% | viability [1, 17] 112% | viability [1, 18] 115% | viability [1, 19] 111% | viability [1, 20] 117% | viability [1, 21] 108% | viability [1, 22] 114% | viability [1, 23] 108% | viability [1, 24] 107% | viability [1, 25] 100% | viability [1, 26] 110% | viability [1, 27] 111% | viability [1, 28] 109% | viability [1, 29] 104% | viability [1, 30] 108% | viability [1, 31] 109% | viability [1, 32] 116% | viability [1, 34] 101% | viability [1, 35] 117% | viability [1, 36] 108% | viability [1, 38] 101%

COc1cccc(-n2ncc3c(N/N=C/c4ccc(S(C)(=O)=O)cc4)ncnc32)c1
-0.0857: z-score [6, 40]
107%: liver cell % of control [2]
0.965: z-score [3]
inactive: parasite % of control [2] 26.1% | z-score [4] -1.31 | z-score [5] -0.723 | z-score [6, 39] 1.75
active: percent of negative control (+Dex) [3] 136%

NC(=O)Cc1ccccc1Oc1nccc(-c2c(-c3ccc(F)cc3)ncn2C2CCNCC2)n1
0.475: z-score [3]
-0.373: z-score [6, 40]
inactive: parasite % of control [2] 160% | percent of negative control (+Dex) [3] 105% | z-score [4] -0.78 | z-score [5] 0.598 | z-score [6, 39] -0.586
110%: liver cell % of control [2]
